Screening data (PubChem)
Rows were chosen to be rich in hits. Some 1.3% of all compounds tested hit in one or more screens of this group.
UGM FP inh: inhibitors of M. tuberculosis UDP-galactopyranose mutase; P9WIQ1; purified UGM, fluorescence polarization probe displacement; inhibition, % at 10 µM; 320,000 compounds, 0.06% hits; AID 504406; in the data active means inhibition above about 10%, passing the limit was not always enough; inconclusive means no clear call, values can overlap the other calls
Target sequence (P9WIQ1 whole entry, looked up): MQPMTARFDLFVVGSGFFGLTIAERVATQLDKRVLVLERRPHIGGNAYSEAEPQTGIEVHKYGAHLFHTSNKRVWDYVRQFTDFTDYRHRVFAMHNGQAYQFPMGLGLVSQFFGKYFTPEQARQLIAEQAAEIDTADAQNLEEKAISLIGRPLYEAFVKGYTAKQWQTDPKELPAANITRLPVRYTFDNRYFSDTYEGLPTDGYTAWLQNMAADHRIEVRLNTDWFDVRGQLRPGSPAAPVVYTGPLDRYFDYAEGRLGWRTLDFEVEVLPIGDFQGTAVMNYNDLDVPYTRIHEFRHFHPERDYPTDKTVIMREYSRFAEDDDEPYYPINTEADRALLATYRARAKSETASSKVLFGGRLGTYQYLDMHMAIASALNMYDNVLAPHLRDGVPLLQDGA
BJeLR lethal: BJeLR cell viability loss; BJeLR (HRASV12) viability, CellTiter-Glo ATP luminescence, 48 h; inhibition, % (test concentration not listed); 300,000 compounds, 0.17% hits; in the data active means inhibition above about 50%; inconclusive means no clear call, values can overlap the other calls
PrP 5UTR inh: suppresses PrP 5' UTR mRNA reporter expression. cell-based PrP 5' UTR mRNA reporter, plate reader. inhibition, % (no concentration beside the values). 340,000 compounds, 0.35% hits. AID 488862; in the data active means inhibition above about 52%; further: 0 = median of the neutral control wells
FadD28 binding: blocks FadD28 binding to the bisubstrate probe; fluorescence polarization; inhibition, % at 12.5 µM; 360,000 compounds, 0.22% hits; AID 588549; in the data active means inhibition above about 8.5%, passing the limit was not always enough; inconclusive means no clear call, values can overlap the other calls
Rv3671c protease: Rv3671c (M. tuberculosis) protease inhibition. P9WHR9. inhibition, % at 5.96 µM. 320,000 compounds, 0.048% hits. AID 2606; in the data active means inhibition above about 38%;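 further: extracellular domain of Rv3671c used as enzyme; 0% = enzyme with DMSO and 100% = no enzyme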
RecA splice inh: Mtb RecA intein splicing inhibition; P9WHJ3; cell-free RecA intein splicing, fluorescence; inhibition, % (concentration not given with the values); 290,000 compounds, 0.75% hits; AID 2221; in the data active means inhibition above about 30%; inconclusive means no clear call, values can overlap the other calls;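 further: 0% = vehicle wells and 100% = reference inhibitor control wells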
PrP 5UTR single: prion 5' UTR mRNA inhibition, cherry-pick retest | shares compounds with PrP 5UTR inh | cell-based prion protein 5' UTR reporter, plate reader | inhibition, % at 2.5 µM | 1,100 compounds, 48% hits | AID 504592; in the data active means inhibition above about 54%; inconclusive means no clear call, values can overlap the other calls
Numbers without * were called inactive.

Screening COc1ccc(CCNC(=O)Cn2cnc3sc(C)c(-c4ccc(F)cc4)c3c2=O)cc1OC returned UGM FP inh -0.1, BJeLR lethal 4.8, PrP 5UTR inh 72.7*, FadD28 binding -0.8, Rv3671c protease -6.2 and PrP 5UTR single inconclusive.
For CN(CCc1ccccc1)c1cc2c(c3c1ccn3C)C1CCC2C1 (configuration not stated) the results were FadD28 binding -4.1.
COc1cc(C(=O)N2CCC2(C)C(=O)O)cc(OC)c1OC (configuration not stated) was read as FadD28 binding -3.5.
CC(C)(C)c1ccc(C(=O)Nc2ccc(CC(=O)O)cc2)o1 was read as UGM FP inh -1.0, BJeLR lethal 1.9, PrP 5UTR inh 72.1*, FadD28 binding -2.6, Rv3671c protease -3.7, RecA splice inh -3.5 and PrP 5UTR single 75.2*.
`COc1ccc2c(c1OC)c(=O)n1c3ccc(OC(C)C(=O)NCCCN4CCOCC4)cc3c3ccnc2c31` (configuration not stated) gave UGM FP inh -1.6, BJeLR lethal -1.1, PrP 5UTR inh 54.2*, FadD28 binding -5.4, Rv3671c protease -12.2, RecA splice inh -238.0 and PrP 5UTR single 7.5.
`Cc1cnc(C(=O)OC(C)C(=O)Nc2ccc(Oc3ccccc3)cc2)cn1` (configuration not stated) gave UGM FP inh -1.2, PrP 5UTR inh 90.1*, FadD28 binding -3.9, Rv3671c protease -2.5 and PrP 5UTR single -11.7.
Screening COc1cc2c(c(OC)c1OC)-c1ccc(OC)c(=O)cc1[C@@H](N(C)CC#CCO)CC2 returned UGM FP inh -0.5, BJeLR lethal 45.0, PrP 5UTR inh 80.2*, FadD28 binding 0.4, Rv3671c protease 1.1, RecA splice inh 1.8 and PrP 5UTR single 90.8*.
COc1ccc(-n2ncc3c(N4CCCCC4)ncnc32)cc1 was read as UGM FP inh -1.1, BJeLR lethal 21.1, PrP 5UTR inh 86.0*, FadD28 binding -1.3, Rv3671c protease 1.7, RecA splice inh 3.3 and PrP 5UTR single 78.5*.
Screening CC(=O)NN1C(=O)c2ccccc2NC1c1ccc([N+](=O)[O-])o1 (configuration not stated) returned UGM FP inh -0.4, BJeLR lethal -1.8, PrP 5UTR inh 60.9*, FadD28 binding -0.7, Rv3671c protease -0.6, RecA splice inh -3.7 and PrP 5UTR single 3.7.
For CC(C)CNC(=O)COC(=O)C1c2ccccc2Oc2ccccc21 the results were UGM FP inh -1.2, BJeLR lethal 0.5, PrP 5UTR inh 76.8*, Rv3671c protease 1.6, RecA splice inh -1.8 and PrP 5UTR single -5.6.
`Cc1ccc(S(=O)(=O)/N=C2/NC(=O)/C(=C/c3ccc(Br)o3)S2)cc1` gave UGM FP inh 2.4, BJeLR lethal 8.6, PrP 5UTR inh -13.4, FadD28 binding 3.0, Rv3671c protease -14.9 and RecA splice inh -5.0.
Screening c1ccc(Cc2nc3ccccc3s2)cc1 returned PrP 5UTR inh -40.0 and FadD28 binding -0.6.
COC(=O)Cc1ccc(OC2(C)CCN(Cc3ccccc3)C2)cc1 (configuration not stated) was read as FadD28 binding -3.2.
Screening CC1=NN(c2nc(C)cc(C)n2)C(=O)C1CCC(C)C (configuration not stated) returned UGM FP inh -2.4, BJeLR lethal -4.7, PrP 5UTR inh -3.4, FadD28 binding -1.0, Rv3671c protease 3.7 and RecA splice inh 2.3.
For COC(=O)c1sc(-c2ccccc2)cc1NC(C)=O the results were UGM FP inh 2.6, BJeLR lethal -7.7, PrP 5UTR inh -12.6, FadD28 binding -1.4, Rv3671c protease -3.5 and RecA splice inh -1.6.
For O=C(O)CSCC(=O)Nc1ccc(Cl)cc1C(F)(F)F the results were UGM FP inh 9.5, BJeLR lethal -5.1, PrP 5UTR inh -24.1, FadD28 binding -3.8, Rv3671c protease -10.0 and RecA splice inh -0.8.
Screening O=[N+]([O-])c1ccc(/C=C/c2ccc3ccccc3n2)cc1 returned UGM FP inh 0.3, BJeLR lethal 14.8, PrP 5UTR inh 15.5, FadD28 binding -2.3 and Rv3671c protease -6.4.
For O=c1cc2c(nn1Cc1ccc(Cl)cc1)-c1ccccc1CC2 the results were UGM FP inh 0.1, BJeLR lethal -14.1, PrP 5UTR inh -1.0, FadD28 binding -0.9, Rv3671c protease -10.2 and RecA splice inh 3.7.
`Cn1cc(/C=N/n2cnc3scc(-c4ccc(Cl)cc4)c3c2=O)c2ccccc21` gave UGM FP inh 0.0, BJeLR lethal 33.8, PrP 5UTR inh 57.1*, FadD28 binding -1.5, Rv3671c protease -11.2, RecA splice inh -1.8 and PrP 5UTR single 91.3*.
Screening O=C1SC(SCc2ccccc2)=N/C1=C\c1ccco1 returned UGM FP inh 0.9, BJeLR lethal 22.1, PrP 5UTR inh -4.7, FadD28 binding 1.5, Rv3671c protease -4.7 and RecA splice inh 6.8.
`COc1ccc(S(=O)(=O)Cc2ccc(C(=O)N3CCOCC3)o2)cc1` gave UGM FP inh -0.8, BJeLR lethal -2.1, PrP 5UTR inh 70.9*, FadD28 binding -0.3, Rv3671c protease 1.8 and PrP 5UTR single -0.9.
For COc1cc2c(c(OC)c1OC)-c1ccc(OC)c(=O)cc1C(N)CC2 (configuration not stated) the results were PrP 5UTR inh 42.3 and FadD28 binding 0.7.
`COC1=C/C(=C/c2c(N)n3nc(-c4ccc(C)cc4)sc3nc2=O)C=CC1=O` gave PrP 5UTR inh -43.9 and FadD28 binding 1.5.
Screening CCn1c(C)nc2cc(-c3nc4n(n3)Cc3ccccc3-4)ccc21 returned UGM FP inh -2.5, BJeLR lethal 62.8*, PrP 5UTR inh 94.2*, FadD28 binding -2.9, Rv3671c protease -0.5, RecA splice inh -0.2 and PrP 5UTR single 95.6*.
For COc1ccc2c(c1)sc1nc(-c3ccccc3)cn12 the results were UGM FP inh -1.5, BJeLR lethal 16.1, PrP 5UTR inh 88.6*, FadD28 binding -2.0, Rv3671c protease -21.4, RecA splice inh 0.7 and PrP 5UTR single 88.8*.
Screening Cc1ccn2c(Cc3ccccc3)c(-c3ccc(F)cc3)nc2c1 returned FadD28 binding -2.5.
`CCN(C[C@H]1N[C@@](Cc2ccccc2)(C(=O)OC)[C@H]2C(=O)N(C)C(=O)[C@@H]12)S(=O)(=O)c1ccc(C(C)(C)C)cc1` gave PrP 5UTR inh 59.5*, FadD28 binding -1.0, Rv3671c protease 3.1 and PrP 5UTR single -5.8.
